Results on 26 molecules are retold here after PubChem BioAssay (NCATS).

“And” between values parts separate entries of the source, which are not always exact repeats. Equal entries are not always repeated. Inconclusive results are not listed. The source made the active and inactive calls. The call rests on the fitted dose curve; in most records, active means well fitted curve in the direction sought with a large enough effect; inconclusive means small, poorly fitted or top-dose-only effect, or another doubt; inactive means no such curve, though single readings can be large or run the other way. Where a SMILES comes first, the peptide text is derived from it. Bridges are numbered along the chain shown (N, C = ends).
On the % scale 0 is the no-effect control and ±100 the full control effect; potency means the concentration at half of the fitted maximal effect.

The assay is described as follows: qHTS Assay for Identifying Gametocytocidal Compounds (AID 743244).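 On max response: actives lower the fluorescent signal which means gametocytes are killed.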 The note with it: P. falciparum 3D7 stage III-V gametocytes, alamarBlue, 72 h; max response: active compounds read low. In short, it runs like this: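 Late gametocytes (III–V), P. falciparum 3D7; 72 h drug, then 24 h alamarBlue; resazurin reduction read by fluorescence.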
Background: Quantitative high-throughput screening tests each substance at several concentrations.
With `CO[C@@H]1[C@@H](O[C@@H]2O[C@H](C)[C@@H](O[C@H]3C[C@@](C)(O)[C@@H](OC(=O)CC(C)C)[C@H](C)O3)[C@H](N(C)C)[C@H]2O)[C@@H](CC=O)C[C@@H](C)[C@@H](O)/C=C/C=C/C[C@@H](C)OC(=O)C[C@H]1O`, the max response is 4.51% (inactive) and 4.66% (inactive). Consider `CCCC1([C@H](O)C/C=C/[C@H]2[C@H](O)CC(=O)[C@@H]2CCCCCCC(=O)OC)CCC1`, for which the max response is 2.12% (inactive). For `O=S(=O)(O)Oc1ccc(C(c2ccc(OS(=O)(=O)O)cc2)c2ccccn2)cc1`, the max response was 4.73% (inactive). For `CCCCCCCCCCCCCCCC(=O)OC[C@@H](COP(=O)([O-])OCC[N+](C)(C)C)OC(=O)CCCCCCCCCCCCCCC`, the max response is 1.44% (inactive). Turning to `CN[C@@H]1CCc2[nH]c3ccc(C(N)=O)cc3c2C1`, the max response is -0.658% (inactive). As to `CCCC(=O)N1CCCN(c2nc(N)c3cc(OC)c(OC)cc3n2)CC1`, the max response is 16.2% (inactive). As to `CCOC(=O)Cc1cccc(-c2cc(CCCCCCc3ccc(O[C@H]4O[C@H](COC(C)=O)[C@@H](OC(C)=O)[C@H](OC(C)=O)[C@@H]4OC(C)=O)c(-c4cccc(CC(=O)OCC)c4)c3)ccc2O[C@H]2O[C@H](COC(C)=O)[C@@H](OC(C)=O)[C@H](OC(C)=O)[C@@H]2OC(C)=O)c1`, the max response is -24.7% (inactive). `CN(C)CCOc1ccccc1Cc1ccccc1` (tested in a mixture with another compound): the max response is 6.62% (inactive). Take `C/C(=C(/CCO)SSCC1CCCO1)N(C=O)Cc1cnc(C)nc1N` (stereo unspecified): the max response is 4.64% (inactive) and -7.81% (inactive). Regarding `CS(=O)(=O)OCCCNCCCOS(C)(=O)=O`, the max response is -15.1% (inactive). In the case of `O=P(O)(O)OC(CO)CO`, the max response is 10.5% (inactive). On to `COc1ccc(C(=O)Nc2ccccc2CCC2CCCCN2C)cc1` (stereo unspecified), for which the max response was 14.2% (inactive). As for `CN(C(=O)CO)c1c(I)c(C(=O)NCC(O)CO)c(I)c(C(=O)NCC(O)CO)c1I` (stereo unspecified), the max response is -2.64% (inactive). With `O=C(OCCO)c1ccccc1O`, the max response was 18.8% (inactive). Turning to `NCCC(=O)[N-][C@@H](Cc1cnc[nH]1)C(=O)O.[Zn]`, the max response was 14.2% (inactive).

As to `NCCCC[C@H](NC(=O)[C@@H]1CCCN1C(=O)[C@@H]1CSSC[C@H](NC(=O)CNC(=O)CNC(=O)CN)C(=O)N[C@@H](Cc2ccc(O)cc2)C(=O)N[C@@H](Cc2ccccc2)C(=O)N[C@@H](CCC(N)=O)C(=O)N[C@@H](CC(N)=O)C(=O)N1)C(=O)NCC(N)=O` (H-GGGCYFQNCPKG-NH2; disulfide 4-9), the max response is -2% (inactive). With `CC1(S(=O)(=O)O)CC(=O)c2ccccc2C1=O` (stereo unspecified), the Potency is 6.31 µM (active). In the case of `C[C@H](/C=C/[C@H](C)C(C)(C)O)[C@H]1CC[C@H]2/C(=C/C=C3C[C@@H](O)C[C@H](O)C3)CCC[C@]12C`, the max response was 11.6% (inactive).

Turning to `CN1CCN(C2=Nc3ccccc3Cc3ccccc32)CC1`, the max response is 2.36% (inactive). For the molecule `CC(CC(c1ccccc1)c1ccccc1)NC(C)(C)C` (stereo unspecified), the max response was -8.24% (inactive). On to `C[C@H]1C[C@@H]2[C@H]([C@@H](O)C[C@@]3(C)[C@H]2CC[C@]3(O)C(=O)COC(=O)CCC(=O)O)[C@@]2(C)C=CC(=O)C=C12`, for which the max response was -6.5% (inactive). With `CC1(C)S[C@@H]2[C@H](NC(=O)C(C(=O)Oc3ccc4c(c3)CCC4)c3ccccc3)C(=O)N2[C@H]1C(=O)O` (stereo partly specified), the max response is 5.21% (inactive). `CCCN(CC)C(CC)C(=O)Nc1c(C)cccc1C` (stereo unspecified): the max response is 0.657% (inactive). Same read-out and setting: the result for `CC#CCC(C)[C@H](O)/C=C/[C@@H]1[C@H]2C/C(=C/CCCC(=O)O)C[C@H]2C[C@H]1O` (stereo partly specified) reads 11.1% (inactive); that for `CCOC(=O)[C@H](CCc1ccccc1)N[C@@H](C)C(=O)N1CC2(C[C@H]1C(=O)O)SCCS2`, 8.21% (inactive); that for `CC1(C)S[C@@H]2[C@H](NC(=O)[C@H](N)c3ccccc3)C(=O)N2[C@H]1C(=O)OCOC(=O)[C@@H]1N2C(=O)C[C@H]2S(=O)(=O)C1(C)C`, 8.04% (inactive).
